Test results from PubChem BioAssay (EPA / NIEHS).
Results filed as inconclusive are left out. Active and inactive are the calls of the source. Rule for the calls: active = hit-call score of the fitted dose curve at least 0.9, where 1 is the maximum; inconclusive = response in the unintended direction; inactive = score below 0.9.

Target: human Beta-secretase (BACE), BACE1 (gene 23621) (UniProt P56817)
Test: NVS_ENZ_hBACE: NovaScreen (NVS) Enzymatic Assay for human Beta-secretase (BACE) (AID 2283140);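 note: hits are inhibitors that reduce fluorescent substrate signal versus DMSO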
Outline: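 Enzyme from SF9 cells was incubated 1 hour with compound and fluorogenic substrate, activity read by fluorescence. Single-concentration duplicates at 25 uM preceded concentration-response follow-up; fitting relative to DMSO baseline.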

human Beta-secretase (BACE), BACE1 (gene 23621), sequence (P56817 whole entry, looked up): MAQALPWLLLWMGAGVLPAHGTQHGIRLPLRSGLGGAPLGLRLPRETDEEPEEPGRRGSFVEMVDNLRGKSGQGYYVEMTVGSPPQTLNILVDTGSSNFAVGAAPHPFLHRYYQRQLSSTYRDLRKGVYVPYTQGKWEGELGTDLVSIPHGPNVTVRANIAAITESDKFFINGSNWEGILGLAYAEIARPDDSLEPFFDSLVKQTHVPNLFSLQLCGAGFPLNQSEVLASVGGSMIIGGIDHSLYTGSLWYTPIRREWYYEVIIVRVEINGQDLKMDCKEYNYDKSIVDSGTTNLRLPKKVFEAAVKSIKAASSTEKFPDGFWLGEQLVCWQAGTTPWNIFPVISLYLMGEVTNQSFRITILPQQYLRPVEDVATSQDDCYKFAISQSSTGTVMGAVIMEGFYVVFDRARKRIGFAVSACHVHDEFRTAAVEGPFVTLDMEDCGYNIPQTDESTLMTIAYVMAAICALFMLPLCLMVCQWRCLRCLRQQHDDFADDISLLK

Compound | outcome | AC50
COC(=O)N(C(=O)N1CO[C@@]2(C(=O)OC)Cc3cc(Cl)ccc3C2=N1)c1ccc(OC(F)(F)F)cc1 | inactive | –
CC1(C)C(C=C(Cl)Cl)C1C(=O)OC(C#N)c1cccc(Oc2ccccc2)c1 (stereo unspecified) | inactive | –
CC1(C)C(C(=O)OC(C#N)c2cccc(Oc3ccccc3)c2)C1(C)C (stereo unspecified) | – | 2800 nM (active)
Cc1c(COC(=O)[C@@H]2[C@H](/C=C(\Cl)C(F)(F)F)C2(C)C)cccc1-c1ccccc1 | inactive | –

Target: human AKT serine/threonine Kinase 2 (AKT2), AKT2 (gene 208) (UniProt P31751)
Sequence (P31751 whole entry, looked up): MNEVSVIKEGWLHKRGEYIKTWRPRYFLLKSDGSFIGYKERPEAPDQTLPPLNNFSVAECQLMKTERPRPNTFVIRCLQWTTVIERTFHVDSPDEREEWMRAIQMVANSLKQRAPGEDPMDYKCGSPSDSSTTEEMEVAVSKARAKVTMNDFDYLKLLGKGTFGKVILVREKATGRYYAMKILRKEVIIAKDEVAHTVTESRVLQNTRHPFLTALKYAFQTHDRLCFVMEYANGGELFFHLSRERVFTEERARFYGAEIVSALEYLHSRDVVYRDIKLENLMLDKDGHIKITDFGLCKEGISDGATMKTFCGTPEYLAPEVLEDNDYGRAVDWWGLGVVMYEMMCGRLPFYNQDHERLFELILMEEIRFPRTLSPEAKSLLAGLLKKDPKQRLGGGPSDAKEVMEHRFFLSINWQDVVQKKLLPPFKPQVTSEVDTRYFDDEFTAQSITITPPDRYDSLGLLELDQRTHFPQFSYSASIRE
Test: NVS_ENZ_hAKT2: NovaScreen (NVS) Enzymatic Assay for human AKT serine/threonine Kinase 2 (AKT2) (AID 2283141)
Outline: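 Cell-free fluorescence/electrophoretic mobility shift readout of recombinant human AKT2 activity, 1 h after chemical dosing. Duplicate primary screen at 25 uM, then singleton concentration-response up to 50 uM; loss of signal versus DMSO baseline.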

Compound | outcome
Nc1c(Cl)c(Cl)nc(C(=O)O)c1Cl | inactive
O=c1n(Cl)c(=O)n(Cl)c(=O)n1Cl | inactive
CS(=O)(=O)c1cc(C(F)(F)F)ccc1C(=O)c1cnoc1C1CC1 | inactive
CCCC(=NOCC)C1=C(O)CC(CC(C)SCC)CC1=O (stereo unspecified) | inactive

Target: human Caspase 8 (CASP8), CASP8 (gene 841) (UniProt Q14790)
Sequence (Q14790 whole entry, looked up): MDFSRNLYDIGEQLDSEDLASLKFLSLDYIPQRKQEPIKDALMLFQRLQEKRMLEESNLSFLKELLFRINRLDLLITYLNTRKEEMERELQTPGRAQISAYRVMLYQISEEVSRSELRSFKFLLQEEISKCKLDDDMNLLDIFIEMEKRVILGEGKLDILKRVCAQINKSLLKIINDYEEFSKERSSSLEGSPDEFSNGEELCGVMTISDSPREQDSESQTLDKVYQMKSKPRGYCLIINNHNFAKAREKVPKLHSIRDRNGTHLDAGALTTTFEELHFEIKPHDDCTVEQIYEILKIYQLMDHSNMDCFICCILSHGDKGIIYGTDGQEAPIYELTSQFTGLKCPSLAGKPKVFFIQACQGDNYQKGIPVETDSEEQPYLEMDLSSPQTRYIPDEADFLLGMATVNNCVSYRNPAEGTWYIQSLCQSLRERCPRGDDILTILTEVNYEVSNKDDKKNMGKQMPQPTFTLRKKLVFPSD
Test: NVS_ENZ_hCASP8: NovaScreen (NVS) Enzymatic Assay for human Caspase 8 (CASP8) (AID 2283146)
Outline: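 The primary screen tested compounds in duplicate at a single 25 uM concentration, with actives followed up in concentration series. Activity of recombinant (E. coli) protease was measured by fluorescence 1 h post-dose, as signal loss against DMSO.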

Compound | outcome
CCSC(=O)N1CCCCCC1 | inactive
CCOC(=O)C(C)OC(=O)c1cc(Oc2ccc(C(F)(F)F)cc2Cl)ccc1[N+](=O)[O-] (stereo unspecified) | inactive
Nc1c(Cl)c(F)nc(OCC(=O)O)c1Cl | inactive
